The values that follow come from PubChem BioAssay (EPA / NIEHS).

Molecules are shown by their SMILES. The source made the active and inactive calls. Rule for the calls: active = hit-call score of the fitted dose curve at least 0.9, where 1 is the maximum; inactive = score below 0.9.

Read-out in the assay: CD40, CD40 (gene 958)
Put plainly: BSK_IMphg_CD40: BioMAP Diversity Plus: IMphg Assay for CD40 Biomarker Activity (AID 2284288). The following applies: primary human endothelial cells with macrophages. As to the method: BSK_IMphg is a cell-based, multiplexed-readout assay that uses venular endothelial cells and macrophages, a human vascular primary cell, with measurements taken at 24 hours after chemical dosing in a microplate: 96-well plate.BSK_IMphg_CD40 is an assay component measured in the BSK_IMphg assay. It measures CD40 antibody related to regulation of gene expression using ELISA technology.Data from the assay component BSK_IMphg_CD40 was analyzed at the endpoint, BSK_IMphg_CD40, in the positive analysis fitting direction relative to DMSO as the negative control and baseline of activity. Using a type of binding reporter, gain or loss-of-signal activity can be used to understand protein changes. To generalize the intended target to other relatable targets, this assay endpoint is annotated to the 'cytokine' intended target family, where the subfamily is 'inflammatory factor'.
The levels of cell surface (or secreted, indicated by the prefix "s") biomarker endpoints were measured by ELISA. Overt cytotoxicity to cells in confluent adherent cultures (all systems other than the BT system) was assessed by measuring total protein levels using sulforhodamine B (SRB) staining in parallel cultures at the time of biomarker measurements, indicated as SRB endpoints. For proliferation assays for adherent cell types, individual cell types are cultured at sub-confluence and relative cell numbers quantified by SRB staining at time points optimized for each system (48 h: 3C and CASM3C systems; 72 h: BT and HDF3CGF systems; 96 h: SAg system). SRB was performed by staining cells with 0.1% SRB after fixation with 10% TCA and reading wells at 560 nm.Viability and proliferation of PBMC (T cells) was quantified by Alamar Blue reduction for the SAg and BT systems. For PBMC viability (referred to as PBMC Cytotoxicity within the assay endpoint names), cells were plated (75,000/well in a 96-well plate) and then chemical samples added for 1 h before addition of activators, SEB and TSST-1 (20 ng/mL final concentration each). Cells were incubated for 90 h. Then, Alamar Blue (20 uL/well) (Invitrogen, Cat DAL1100) was added for 6 h, and the plates were read with a fluorescence microplate reader at 546/580 nm (excitation/emission). For PBMC proliferation, cells were plated and activated as above but incubated for only 16 h prior to addition of Alamar Blue. Plates were read after 6 h.
Regarding `FC(F)(F)C(F)(F)C(F)(F)C(F)(F)C(F)(F)C(F)(F)I`, the result was inactive. In the case of `FC(F)C(F)(F)COCC1CO1` (stereo not given), the outcome was inactive. `C[Si](C)(C)C(F)(F)C(F)(F)C(F)(F)F`: the outcome was inactive. With `O=S(=O)(O)CCC(F)(F)C(F)(F)C(F)(F)C(F)(F)C(F)(F)C(F)(F)F`, the result was inactive.

Turning to `FC(F)(F)COC(OCC(F)(F)F)OCC(F)(F)F`, the result was inactive. To `OCCC(F)(F)C(F)(F)C(F)(F)C(F)(F)F` belongs “inactive”; to `NCC(F)(F)C(F)(F)C(F)(F)C(F)(F)F`, “inactive”; to `O=C(Cl)C(F)(F)C(F)(F)C(F)(F)C(=O)Cl`, “inactive”.

`OC(O)(C(F)C(O)(O)C(F)(F)F)C(F)(F)F`: the outcome was inactive.

For `FC(F)=C(F)C(F)(F)C(F)(F)C(F)(F)C(F)(F)C(F)(F)C(F)(F)F`, the result was inactive.
